{"source": "paper PMC11062922", "about": "(Nature Chemical Biology, 2023);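 for Kinobeads Data: kinobeads ε competition pulldown from cell lysate, compound preincubated 45 min at 4 °C, bound kinases quantified by LC–MS/MS relative to DMSO control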", "design_in_all_cases": "species or system human, MV4-11 + K-562 + COLO205 + SK-N-BE2 + OVCAR-8", "key": {"[1]": {"tested_on": "FLT3", "conditions": "compound concentrations: 100 nM and 1000 nM (sheet 'Samples')"}, "[2]": {"tested_on": "JAK1(JH2domain-pseudokinase)", "conditions": "compound concentrations: 100 nM and 1000 nM (sheet 'Samples')"}, "[3]": {"tested_on": "MLK1", "conditions": "compound concentrations: 100 nM and 1000 nM (sheet 'Samples')"}, "[4]": {"tested_on": "NEK6", "conditions": "compound concentrations: 100 nM and 1000 nM (sheet 'Samples')"}, "[5]": {"tested_on": "RSK1(Kin.Dom.1-N-terminal)", "conditions": "compound concentrations: 100 nM and 1000 nM (sheet 'Samples')"}, "[6]": {"tested_on": "SMG1", "conditions": "read-out: apparent Kd; compound concentrations:100 nM and 1000 nM (sheet 'Samples'); n = 1"}, "[7]": {"tested_on": "FN3KRP", "conditions": "read-out: apparent Kd; compound concentrations: 100 nM and 1000 nM (sheet 'Samples'), CATDS: 2.5837856545343801E-2; n = 1"}, "[8]": {"tested_on": "ACLY", "conditions": "read-out: apparent Kd; compound concentrations: 100 nM and 1000 nM (sheet 'Samples'), CATDS: 2.7002269039485799E-2; n = 1"}, "[9]": {"tested_on": "GARS", "conditions": "read-out: apparent Kd; compound concentrations: 100 nM and 1000 nM (sheet 'Samples'), CATDS: 2.4594129373340799E-2; n = 1"}, "[10]": {"tested_on": "PFKP", "conditions": "read-out: apparent Kd; compound concentrations: 100 nM and 1000 nM (sheet 'Samples'), CATDS: 2.5253779658022699E-2; n = 1"}, "[11]": {"tested_on": "ACVRL1", "conditions": "read-out: apparent Kd; compound concentrations: 100 nM and 1000 nM (sheet 'Samples'), CATDS: 0.20940846784164599; n = 1"}, "[12]": {"tested_on": "AGPS", "conditions": "read-out: apparent Kd; compound concentrations: 100 nM and 1000 nM (sheet 'Samples'), CATDS: 9.2169061942303496E-2; n = 1"}, "[13]": {"tested_on": "CLK3", "conditions": "read-out: apparent Kd; compound concentrations: 100 nM and 1000 nM (sheet 'Samples'), CATDS: 3.87460825135853E-2; n = 1"}, "[14]": {"tested_on": "TTN", "conditions": "read-out: apparent Kd; compound concentrations: 100 nM and 1000 nM (sheet 'Samples'), CATDS: 1.2755516587496201E-2; n = 1"}, "[15]": {"tested_on": "SNRNP200", "conditions": "read-out: apparent Kd; compound concentrations: 100 nM and 1000 nM (sheet 'Samples'), CATDS: 1.8625825044313801E-2; n = 1"}, "[16]": {"tested_on": "GSPT1;GSPT2", "conditions": "read-out: apparent Kd; compound concentrations: 100 nM and 1000 nM (sheet 'Samples'), CATDS: 3.5728111751545999E-2; n = 1"}, "[17]": {"tested_on": "SLC25A6;SLC25A4", "conditions": "read-out: apparent Kd; compound concentrations: 100 nM and 1000 nM (sheet 'Samples'), CATDS: 2.6658773348472799E-2; n = 1"}, "[18]": {"tested_on": "SMC2", "conditions": "read-out: apparent Kd; compound concentrations: 100 nM and 1000 nM (sheet 'Samples'), CATDS: 2.55109529885677E-2; n = 1"}, "[19]": {"tested_on": "RAB14", "conditions": "read-out: apparent Kd; compound concentrations: 100 nM and 1000 nM (sheet 'Samples'), CATDS: 3.92328124697153E-2; n = 1"}, "[20]": {"tested_on": "PSMC3", "conditions": "read-out: apparent Kd; compound concentrations: 100 nM and 1000 nM (sheet 'Samples'), CATDS: 3.1956932095177297E-2; n = 1"}}, "data": [{"smiles": "COc1cc(Nc2ncc3c(C)nc(-c4cc5ccccc5[nH]4)n3n2)cc(OC)c1OC", "note": "[GW869516X]", "values": [{"measurement": "Kinobeads Data", "setting": "[1]", "result": "no target"}, {"measurement": "Kinobeads Data", "setting": "[2]", "result": "no target"}, {"measurement": "Kinobeads Data", "setting": "[3]", "result": "no target"}, {"measurement": "Kinobeads Data", "setting": "[4]", "result": "no target"}, {"measurement": "Kinobeads Data", "setting": "[5]", "result": "no target"}]}, {"smiles": "CC(=O)N[C@@H](Cc1ccc(OP(=O)(O)O)cc1)C(=O)N[C@H]1CCC(=O)N2CCC[C@@H](C(=O)NCc3ccc(Cl)cc3)N2C1=O", "note": "[RO0325308-000]", "values": [{"measurement": "potency estimated from few doses", "setting": "[6]", "result": 121, "unit": "nM"}]}, {"smiles": "CCN(CC)Cc1ccc(Nc2nccc(-c3cnn4ncccc34)n2)cc1", "note": "[GW780056X]", "values": [{"measurement": "potency estimated from few doses", "setting": "[7]", "result": 618, "unit": "nM"}]}, {"smiles": "Cl.Cl.NC(CNC(=O)c1cc(Br)c(-c2ccnc3[nH]ccc23)s1)c1ccccc1.NC(CNC(=O)c1cc(Br)c(-c2ccnc3[nH]ccc23)s1)c1ccccc1", "note": "(centres unmarked) [GSK1322949A]", "values": [{"measurement": "potency estimated from few doses", "setting": "[8]", "result": 1570, "unit": "nM"}, {"measurement": "potency estimated from few doses", "setting": "[9]", "result": 2030, "unit": "nM"}, {"measurement": "potency estimated from few doses", "setting": "[10]", "result": 1880, "unit": "nM"}]}, {"smiles": "FC(F)(F)c1ccc(-c2ncn(CCCN3CCOCC3)c2-c2ccncc2)cc1", "note": "[SB-217780]", "values": [{"measurement": "potency estimated from few doses", "setting": "[11]", "result": 1630, "unit": "nM"}]}, {"smiles": "COc1ccc(-c2cc3c(N)ncnc3o2)cc1", "note": "[GW642138X]", "values": [{"measurement": "potency estimated from few doses", "setting": "[12]", "result": 2180, "unit": "nM"}]}, {"smiles": "NCC(NC(=O)c1cc(-c2cn[nH]c2)c(-c2ccnc3[nH]ccc23)s1)c1ccccc1.NCC(NC(=O)c1cc(-c2cn[nH]c2)c(-c2ccnc3[nH]ccc23)s1)c1ccccc1.O=C(O)C(F)(F)F.O=C(O)C(F)(F)F", "note": "(centres unmarked) [GSK1325775A]", "values": [{"measurement": "potency estimated from few doses", "setting": "[13]", "result": 907, "unit": "nM"}]}, {"smiles": "CCn1c(-c2cccnc2O)nc2cnccc21", "note": "[SB-736715]", "values": [{"measurement": "potency estimated from few doses", "setting": "[14]", "result": 1870, "unit": "nM"}]}, {"smiles": "COc1cc(Nc2nccc(-c3cnn4ncccc34)n2)cc(OC)c1", "note": "[GW801372X]", "values": [{"measurement": "potency estimated from few doses", "setting": "[15]", "result": 1540, "unit": "nM"}]}, {"smiles": "CCC(CC)(CC)n1cnc2c(N)ncnc21", "note": "[SKF-97620]", "values": [{"measurement": "potency estimated from few doses", "setting": "[16]", "result": 655, "unit": "nM"}, {"measurement": "potency estimated from few doses", "setting": "[17]", "result": 1430, "unit": "nM"}, {"measurement": "potency estimated from few doses", "setting": "[18]", "result": 1640, "unit": "nM"}]}, {"smiles": "COc1ccc(Nc2nccc(NCCNC(=O)Nc3cc(C)ccc3C)n2)cc1", "note": "[GSK1379899A]", "values": [{"measurement": "potency estimated from few doses", "setting": "[19]", "result": 2280, "unit": "nM"}]}, {"smiles": "Cn1cc(C2=C(c3ccc(OC[C@@H](O)CO)cc3)C(=O)NC2=O)c2ccccc21", "note": "[RO3208546-000]", "values": [{"measurement": "potency estimated from few doses", "setting": "[20]", "result": 2090, "unit": "nM"}]}]}
